# PubChem BioAssay AID1159580 (chemical genetic matrix, 2015)
# Where “and” joins values, the source holds several entries; their conditions need not be identical. Equal entries are not always repeated. Out of some 5,500 compounds screened, about 2,000 (36%) were called active. About 18% were inconclusive and are not listed. The list shows a part of the results. Values without a mark were called inactive. Cut-off read from the data, not from the text of the source: active = normalized growth mostly below about 0.91 (no sharp cut-off); inconclusive = no clear call, values can overlap the other calls; inactive = mostly above about 0.92.
# Experiment: chemical genetic growth profiling, strain panel (AID 1159580);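 note: tested at 20 µM; growth read once vehicle control cultures reached saturation at 30 °C; 1 = growth at the plate median or of vehicle wells; lower values mean less growth of the strain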
# Conditions: S. cerevisiae deletion strains, growth OD
structure (smiles),measurement,setting,value
Oc1cc(O)c2c(c1)O[C@H](c1ccc(O)c(O)c1)[C@H](O)C2,normalized growth,"locus YAL021C, strain ccr4, hits give low values",1.02
same,normalized growth,"locus YAL026C, strain drs2, hits give low values",1.01
same,normalized growth,"locus YAL030W, strain snc1, hits give low values",1
same,normalized growth,"locus YBL061C, strain skt5, hits give low values",1.02
same,normalized growth,"locus YBR009C, strain hhf1, hits give low values",1.02
same,normalized growth,"locus YBR021W, strain FUR4, hits give low values",1.21 [resistant] (active)
same,normalized growth,"locus YBR023C, strain chs3, hits give low values",1.01
same,normalized growth,"locus YBR171W, strain sec66, hits give low values",1.02
same,normalized growth,"locus YBR229C, strain ROT2, hits give low values",1
same,normalized growth,"locus YBR231C, strain swc5, hits give low values",1.02
same,normalized growth,"locus YBR279W, strain paf1, hits give low values",1.01
same,normalized growth,"locus YCL011C, strain gbp2, hits give low values",1.01
same,normalized growth,"locus YCL016C, strain dcc1, hits give low values",1
same,normalized growth,"locus YCL029C, strain bik1, hits give low values",0.976
same,normalized growth,"locus YCL061C, strain MRC1, hits give low values",1.01
same,normalized growth,"locus YCL069W, strain vba3, hits give low values",1.01
same,normalized growth,"locus YCR088W, strain abp1, hits give low values",1.01
same,normalized growth,"locus YDL005C, strain med2, hits give low values",1.01
same,normalized growth,"locus YDL035C, strain GPR1, hits give low values",1.03
same,normalized growth,"locus YDL040C, strain nat1, hits give low values",0.998
same,normalized growth,"locus YDL074C, strain BRE1, hits give low values",1
same,normalized growth,"locus YDL101C, strain DUN1, hits give low values",1
same,normalized growth,"locus YDL185W, strain tfp1, hits give low values",0.953
same,normalized growth,"locus YDL192W, strain arf1, hits give low values",0.992
same,normalized growth,"locus YDR001C, strain nth1, hits give low values",1
same,normalized growth,"locus YDR069C, strain doa4, hits give low values",1
same,normalized growth,"locus YDR101C, strain arx1, hits give low values",0.986
same,normalized growth,"locus YDR137W, strain rgp1, hits give low values",1.02
same,normalized growth,"locus YDR150W, strain NUM1, hits give low values",0.984
same,normalized growth,"locus YDR159W, strain sac3, hits give low values",1.06
same,normalized growth,"locus YDR162C, strain NBP2, hits give low values",1.03
same,normalized growth,"locus YDR195W, strain ref2",0.968
same,normalized growth,"locus YDR297W, strain sur2, hits give low values",1.01
same,normalized growth,"locus YDR318W, strain mcm21, hits give low values",0.995
same,normalized growth,"locus YDR334W, strain swr1, hits give low values",1.01
same,normalized growth,"locus YDR335W, strain msn5, hits give low values",0.994
same,normalized growth,"locus YDR388W, hits give low values",0.995
same,normalized growth,"locus YDR392W, strain spt3, hits give low values",1.01
same,normalized growth,"locus YDR502C, strain sam2, hits give low values",1.01
same,normalized growth,"locus YEL003W, strain gim4, hits give low values",1.01
same,normalized growth,"locus YEL037C, strain rad23, hits give low values",1.02
same,normalized growth,"locus YEL061C, strain CIN8 (second series), hits give low values",1
same,normalized growth,"locus YEL061C, strain CIN8, hits give low values",0.994
same,normalized growth,"locus YER015W, strain faa2, hits give low values",1
same,normalized growth,"locus YER016W, strain bim1, hits give low values",1.01
same,normalized growth,"locus YER110C, hits give low values",0.969
same,normalized growth,"locus YER111C, strain swi4, hits give low values",1
same,normalized growth,"locus YER155C, strain BEM2 (second series), hits give low values",1.02
same,normalized growth,"locus YER155C, strain BEM2, hits give low values",1
same,normalized growth,"locus YER167W, strain BCK2, hits give low values",1.02
same,normalized growth,"locus YFR010W, strain ubp6, hits give low values",1.01
same,normalized growth,"locus YGL078C, strain dbp3, hits give low values",0.997
same,normalized growth,"locus YGL086W, strain mad1, hits give low values",0.994
same,normalized growth,"locus YGL167C, strain pmr1, hits give low values",1.01
same,normalized growth,"locus YGL173C, strain kem1, hits give low values",1.01
same,normalized growth,"locus YGL227W, strain vid30, hits give low values",1.01
same,normalized growth,"locus YGL240W, strain doc1, hits give low values",1.04
same,normalized growth,"locus YGL248W, strain PDE1, hits give low values",1
same,normalized growth,"locus YGL253W, strain hxk2, hits give low values",1.02
same,normalized growth,"locus YGR135W, strain pre9, hits give low values",1.01
same,normalized growth,"locus YGR252W, strain gcn5, hits give low values",1.13
same,normalized growth,"locus YHR013C, strain ard1, hits give low values",0.995
same,normalized growth,"locus YHR027C, strain rpn1, hits give low values",1.01
same,normalized growth,"locus YHR030C, strain SLT2, hits give low values",1 and 0.992
same,normalized growth,"locus YHR079C, strain IRE1 (second series), hits give low values",0.975
same,normalized growth,"locus YHR079C, strain IRE1, hits give low values",0.992
same,normalized growth,"locus YHR094C, strain hxt1, hits give low values",0.992
same,normalized growth,"locus YHR129C, strain ARP1, hits give low values",1
same,normalized growth,"locus YHR142W, strain chs7, hits give low values",1.02
same,normalized growth,"locus YHR200W, strain rpn10, hits give low values",0.983
same,normalized growth,"locus YIL066C, strain RNR3, hits give low values",1.01
same,normalized growth,"locus YIL073C, strain SPO22, hits give low values",0.997
same,normalized growth,"locus YIL125W, strain kgd1, hits give low values",0.996
same,normalized growth,"locus YIR030C, strain dcg1, hits give low values",0.986
same,normalized growth,"locus YJL092W, strain hpr5, hits give low values",1.02
same,normalized growth,"locus YJL095W, strain BCK1 (second series), hits give low values",1.01
same,normalized growth,"locus YJL095W, strain BCK1, hits give low values",0.984 and 1
same,normalized growth,"locus YJL115W, strain asf1, hits give low values",1
same,normalized growth,"locus YJL129C, strain trk1, hits give low values",1.02
same,normalized growth,"locus YJL134W, strain LCB3, hits give low values",0.991
same,normalized growth,"locus YJL154C, strain vps35, hits give low values",1.01
same,normalized growth,"locus YJL164C, strain tpk1, hits give low values",1
same,normalized growth,"locus YJL166W, strain qcr8, hits give low values",1.02
same,normalized growth,"locus YJL168C, strain set2, hits give low values",0.98
same,normalized growth,"locus YJL187C, strain SWE1 (second series), hits give low values",0.994
same,normalized growth,"locus YJL187C, strain SWE1, hits give low values",1
